Inconclusive results are not listed. Where a call stands in place of a potency, no number is given. Activity calls are given as the source filed them. Unless noted, the call rests on the fitted dose curve; in most records, active means well fitted curve in the direction sought with a large enough effect; inconclusive means small, poorly fitted or top-dose-only effect, or another doubt; inactive means no such curve, though single readings can be large; an effect the other way counts as inactive or inconclusive.
How the values were obtained:
[1] = biological target: Aldehyde dehydrogenase, mitochondrial (Homo sapiens) (UniProt P05091); assay: qHTS for Inhibitors of the Aldehyde Dehydrogenase Family (ALDH2) Confirmatory screens (AID 2061303; active means well fitted inhibition curve with a large enough effect; title and protocol of this record describe different tests; further: nearly all actives have a fitted effect of over 45% in size; further: potency means the concentration at half of the fitted maximal effect); settings: ALDH inhibition qHTS; series mostly up to 45.4 µM
[2] = qHTS for Inhibitors of the Aldehyde Dehydrogenase Family (ALDH1A2, ALDH1A3, ALDH2, ALDH3A1) (AID 2061307); settings: ALDH inhibition qHTS; series mostly up to 50.3 µM; further: nearly all actives have a fitted effect of over 50% in size; on potency: test system not described further here; potency means the concentration at half of the fitted maximal effect
[3] = biological target: Retinaldehyde dehydrogenase 3 (Homo sapiens) (UniProt P47895); assay: qHTS for Inhibitors of the Aldehyde Dehydrogenase Family (ALDH1A3) Confirmatory screens (AID 2061311); settings: ALDH inhibition qHTS; series mostly up to 46 µM; further: nearly all actives have a fitted effect of over 60% in size; further: potency means the concentration at half of the fitted maximal effect
[4] = biological target: Retinaldehyde dehydrogenase 3 (Homo sapiens) (UniProt P47895); assay: qHTS for Inhibitors of the Aldehyde Dehydrogenase Family (ALDH1A3) Primary screen (AID 2061315); settings: ALDH inhibition qHTS; series mostly up to 56 µM
[5] = biological target: Retinal dehydrogenase 2 (Homo sapiens) (UniProt O94788); assay: qHTS for Inhibitors of the Aldehyde Dehydrogenase Family (ALDH1A2) Confirmation screens (AID 2061314); settings: ALDH1A2 enzyme inhibition qHTS confirmation; series mostly up to 45.9 µM; further: nearly all actives have a fitted effect of over 65% in size; further: potency means the concentration at half of the fitted maximal effect
[6] = biological target: Aldehyde dehydrogenase 1A1 (Homo sapiens) (UniProt P00352); assay: qHTS for Inhibitors of the Aldehyde Dehydrogenase Family (ALDH1A1) Confirmatory screens (AID 2061316); settings: ALDH inhibition qHTS; series mostly up to 47.3 µM; further: nearly all actives have a fitted effect of over 65% in size; further: potency means the concentration at half of the fitted maximal effect
[7] = biological target: Aldehyde dehydrogenase, mitochondrial (Homo sapiens) (UniProt P05091); assay: qHTS for Inhibitors of the Aldehyde Dehydrogenase Family (ALDH2) Primary screen (AID 2061308); settings: ALDH2 enzyme inhibition qHTS, 1536-well; series mostly up to 56 µM; further: nearly all actives have a fitted effect of over 55% in size

Compound	Potency [1]	Potency [2]	Potency [3]	Potency [4]	Potency [5]	Potency [6]	Potency [7]
CC[C@H](CO)Nc1nc(Nc2cccc(-c3ccccn3)c2)c2ncn(C(C)C)c2n1	inactive	inactive	inactive	inactive	–	–	–
COc1ccc(CC(=O)Nc2c(C(=O)N3CCN(c4ccccc4)CC3)oc3ccccc23)cc1OC	inactive	inactive	–	–	inactive	–	–
O=c1c2ccccc2nc2sc(Nc3ccc(Sc4ccccc4)cc3)nn12	inactive	12.6 µM (active)	–	inactive	4 µM (active)	–	–
O=C1c2ccccc2C(=O)N1c1cccc2ccncc12	inactive	inactive	inactive	inactive	–	–	–
CC(C)(C)OC(=O)N1CCN(c2ccc(NCc3cccc(-c4ccc(C#N)cc4)n3)cc2)CC1	0.201 µM (active)	0.142 µM (active)	inactive	inactive	–	8.96 µM (active)	–
COc1ccc2c(c1)CCc1sc(NC(=O)c3ccc(Cl)cc3)nc1-2	15.8 µM (active)	3.24 µM (active)	16.2 µM (active)	–	–	4.58 µM (active)	–
Cc1ccc(CSc2ccc3nnc(CCNS(=O)(=O)c4ccc(C)cc4)n3n2)cc1	inactive	inactive	–	–	inactive	–	–
C[N+](C)(C)CCOC(=O)CCC(=O)OCC[N+](C)(C)C	inactive	inactive	inactive	–	inactive	inactive	–
CCOc1ccc(NC(=O)C2CCN(c3cnn(Cc4ccccc4)c(=O)c3)C2)cc1 (stereo not given)	inactive	inactive	–	–	inactive	–	–
O=C(Nc1cncc(-c2cccc3ccccc23)c1)c1cccs1	inactive	5.62 µM (active)	20.1 µM (active)	inactive	–	–	–
Cc1cc(-c2nnc3n2CCCCC3)c(C)n1-c1cccc(C#N)c1	inactive	inactive	–	inactive	inactive	–	–
Cc1ccc(CCNc2ncnc3onc(-c4ccc(Cl)cc4)c23)cc1	inactive	inactive	4.47 µM (active)	–	inactive	inactive	–
CC(C)(C)OC(=O)N1CCN(c2ccc(NCc3cnc(-c4ccc(C#N)cc4)s3)cc2)CC1	1.79 µM (active)	2.83 µM (active)	–	inactive	inactive	11.3 µM (active)	–
O=Cc1ccc(-c2ccc3ncnc(NCc4cccs4)c3c2)o1	11.3 µM (active)	inactive	–	inactive	inactive	–	–
COc1ccccc1-c1cc(C(=O)NCc2ccc(C(F)(F)F)cc2)c2cnn(C)c2n1	inactive	inactive	7.08 µM (active)	–	inactive	inactive	–
CCc1ccc(-n2c(SCc3cccc(F)c3)nc3[nH]ncc3c2=O)cc1	inactive	inactive	15.8 µM (active)	–	inactive	1.82 µM (active)	–
COc1ccc(S(=O)(=O)N2CCN(C(=O)c3ccc([N+](=O)[O-])o3)CC2)cc1	inactive	inactive	inactive	–	inactive	10 µM (active)	–
COc1cccc(-c2ccc(CNc3ccc(N4CCN(C(=O)OC(C)(C)C)CC4)cc3)o2)c1	11.3 µM (active)	14.2 µM (active)	inactive	inactive	–	–	–
COc1cccc(-c2cc(C(=O)NCC(F)F)c3cnn(C)c3n2)c1	inactive	inactive	5.01 µM (active)	–	–	inactive	–
COc1ccccc1-c1cc(NCCc2ccccn2)c2onc(C)c2n1	inactive	inactive	22.4 µM (active)	–	inactive	inactive	–
COc1cccc(-c2ccc(CN3CCCC(NC(=O)Nc4ccccc4)C3)cc2)c1 (stereo not given)	inactive	12.6 µM (active)	–	–	inactive	–	–

Compound	Potency [1]	Potency [2]	Potency [3]	Potency [4]	Potency [5]	Potency [6]	Potency [7]
CCOc1ccc(NC(=O)Cn2c(Nc3cc(C)cc(C)c3)nc(C)cc2=O)cc1	15.8 µM (active)	inactive	inactive	–	–	inactive	–
O=S(=O)(NCCc1nnc2ccc(SCc3ccc(C(F)(F)F)cc3)nn12)c1ccccc1	inactive	inactive	25.1 µM (active)	–	inactive	inactive	–
COc1cccc(-n2cc(C(=O)Nc3cccc(C(F)(F)F)c3)c3ccccc3c2=O)c1	inactive	11.2 µM (active)	–	–	inactive	–	–
O=C(NCc1ccc(F)c(F)c1)c1ccc2nnc(-c3cccc(C(F)(F)F)c3)n2c1	inactive	8.91 µM (active)	inactive	–	inactive	inactive	–
COc1cc(NC(=S)N2CCN(c3cccc(C(F)(F)F)c3)CC2)nc2ccccc12	25.1 µM (active)	inactive	–	inactive	7.94 µM (active)	–	–
CCc1ccc(-n2c(=O)c3cccnc3n2CC(=O)Nc2cc(F)ccc2F)cc1	inactive	inactive	–	–	inactive	–	–
O=c1[nH]c2ccc(NCc3ccc(-c4ccccc4F)o3)cc2[nH]1	0.576 µM (active)	4.47 µM (active)	–	–	inactive	–	–
Cc1cc(-c2nnc3n2CCCCC3)c(C)n1-c1ccccn1	inactive	inactive	14.2 µM (active)	inactive	–	–	–
COc1ccc(-c2nc(CNS(=O)(=O)c3ccc(F)cc3)cs2)cc1	11.2 µM (active)	inactive	inactive	–	–	inactive	–
O=C(O)c1cccc(-n2[nH]c(-c3ccccc3)cc2=O)c1	11.2 µM (active)	5.01 µM (active)	15.8 µM (active)	–	7.98 µM (active)	25.1 µM (active)	–
N#Cc1ccc(-c2ccc(CNc3ccc(N4CCOCC4)cc3)o2)cc1	0.04 µM (active)	0.565 µM (active)	15.9 µM (active)	–	–	7.98 µM (active)	–
CCc1ccc(CN2CCC(C(=O)Nc3ccc(Oc4cccnc4)cc3)CC2)o1	5.01 µM (active)	inactive	inactive	–	–	inactive	–
Cc1ccc(OCCn2c(CCNC(=O)c3ccc([N+](=O)[O-])cc3)nc3ccccc32)cc1	22.5 µM (active)	inactive	–	inactive	inactive	17.9 µM (active)	–
CC(C)(C)OC(=O)N1CCN(c2ccc(NCc3ccc(-c4cccc([N+](=O)[O-])c4)o3)cc2)CC1	0.896 µM (active)	4 µM (active)	inactive	inactive	–	14.2 µM (active)	–
Cc1ccc2c(c1)-c1c(cnn1CC(=O)N1CCN(c3cccc(C(F)(F)F)c3)CC1)CO2	inactive	10 µM (active)	inactive	–	inactive	inactive	–
O=C(Nc1cccc(C(F)(F)F)c1)c1cccc(C(=O)Nc2cccc(C(F)(F)F)c2)c1	inactive	inactive	inactive	–	–	inactive	–
O=C(Nc1ccc(Cl)c(Cl)c1)Nc1cccc(-c2ccncc2)n1	inactive	inactive	–	inactive	inactive	inactive	–
COc1ccc(-c2nc3cccc(OC)c3c(=O)n2Cc2ccccc2)cc1COc1ccc(NC(C)=O)cc1	28.2 µM (active)	2.01 µM (active)	25.1 µM (active)	–	–	12.7 µM (active)	–
COc1cccc(-c2nc(SCc3ccc(C)cc3)n3[nH]c(=O)cc3n2)c1	inactive	inactive	7.08 µM (active)	–	inactive	inactive	–
O=C(Nc1cccc(-c2nc3cc(Cl)ccc3o2)c1)c1cc([N+](=O)[O-])ccc1N1CCOCC1	inactive	inactive	–	–	inactive	inactive	–
Cc1ccnc(NC(=S)N2CCN(C)CC2)c1	inactive	inactive	–	–	inactive	20.1 µM (active)	–

Compound	Potency [1]	Potency [2]	Potency [3]	Potency [4]	Potency [5]	Potency [6]	Potency [7]
Cc1ccc(OCCn2c(CCNC(=O)c3ccc(N)cc3)nc3ccccc32)cc1	10.1 µM (active)	0.896 µM (active)	–	inactive	7.98 µM (active)	3.18 µM (active)	–
COc1cc(O)c(C(CC(=O)N2CCCC(CN3CCCCC3)C2)c2ccc3c(c2)OCO3)c(OC)c1 (stereo not given)	inactive	–	–	–	–	–	inactive
O=C1CCCC2=C1C(c1ccccc1Cl)N=C(c1ccccn1)N2 (stereo not given)	inactive	inactive	–	inactive	–	–	–
O=C(Cn1nc(-c2ccc(F)cc2)ccc1=O)NCCc1ccccc1	inactive	inactive	–	inactive	–	inactive	–
OCc1ccc(-c2ccc3ncnc(N4CCOCC4)c3c2)o1	11.3 µM (active)	1 µM (active)	–	inactive	–	3.18 µM (active)	–
COc1cccc(Cc2nc3ccccc3nc2SCC(=O)N2CCN(c3ccccc3)CC2)c1	inactive	inactive	–	–	inactive	inactive	–
CCOc1ccc(NC(=O)CSc2nc3ccccc3nc2N2CCOCC2)cc1	inactive	inactive	–	–	–	inactive	–
CC(=O)N1CCN(c2ccc(NCc3ccc(C)cc3)cc2)CC1	inactive	–	22.5 µM (active)	–	11.3 µM (active)	–	inactive
N#Cc1ccc(-c2ccc(CNc3ccc(N4CCN5CCCCC5C4)cc3)o2)cc1 (stereo not given)	0.0252 µM (active)	0.449 µM (active)	–	inactive	inactive	8.96 µM (active)	–
COc1cc(Nc2nc(-c3ccncc3)nc3ccccc23)ccc1N1CCN(C)CC1	inactive	–	–	–	–	–	inactive
COc1ccc(NC(=O)O[C@@H]2CO[C@H]3[C@@H]2OC[C@@H]3n2nnnc2SCc2ccco2)cc1	inactive	12.9 µM (active)	–	–	–	10.2 µM (active)	–
COc1ccnc(NC(=S)N2CCN(c3ccccc3C(F)(F)F)CC2)c1	inactive	14.1 µM (active)	–	–	11.3 µM (active)	5.65 µM (active)	–
COc1cc(N2C(=O)c3ccccc3C2=O)c2ncccc2c1	inactive	inactive	–	–	–	inactive	–
CN1CCN(c2nn3c(=O)c4ccccc4nc3s2)CC1	inactive	–	8.96 µM (active)	–	–	–	inactive
CC(=O)/C=C1/C(=O)N(C)c2ccccc21	inactive	inactive	–	–	14.2 µM (active)	4 µM (active)	–
CCCCc1ccc(NC(=O)CSc2nc3ccccc3nc2N2CCOCC2)cc1	inactive	inactive	–	–	–	inactive	–
Cc1cc(C=CC#N)cc(C)c1Nc1nc(Nc2ccc3c(c2)CCC3)c2[nH]cnc2n1	inactive	–	inactive	inactive	inactive	–	inactive
CC(=O)c1ccc(N2CCN(C(=O)Nc3ccc(C(C)C)cc3)CC2)cc1	inactive	inactive	–	–	–	3.24 µM (active)	–
CCc1nc2nc(C)cc(Nc3ccc(Br)cc3F)n2n1	inactive	inactive	–	–	inactive	inactive	–
N#CC1CCN(c2nc(-c3ccc(Br)cc3)cs2)CC1	inactive	–	inactive	inactive	inactive	–	inactive

Source: PubChem BioAssay (NCATS)
